Source: PubChem
The list is not random: actives were taken first. Their share in the collection is about 32%.
CYP2C19 activ – human CYP2C19 activators, primary screen, biochemical, luminescence | 96,000 tested, under 10 active | recombinant CYP2C19, luciferin-H EGE luminescence; hits give high values; 0 = fully inhibited enzyme, 1 = untreated enzyme | AID 1025, 2008 | activation factor at 5 µM | Cytochrome P450 2C19 (Homo sapiens), P33261;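 active means activation factor of at least 2 at 5 µM in the primary screen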
Target sequence (P33261 whole entry, looked up): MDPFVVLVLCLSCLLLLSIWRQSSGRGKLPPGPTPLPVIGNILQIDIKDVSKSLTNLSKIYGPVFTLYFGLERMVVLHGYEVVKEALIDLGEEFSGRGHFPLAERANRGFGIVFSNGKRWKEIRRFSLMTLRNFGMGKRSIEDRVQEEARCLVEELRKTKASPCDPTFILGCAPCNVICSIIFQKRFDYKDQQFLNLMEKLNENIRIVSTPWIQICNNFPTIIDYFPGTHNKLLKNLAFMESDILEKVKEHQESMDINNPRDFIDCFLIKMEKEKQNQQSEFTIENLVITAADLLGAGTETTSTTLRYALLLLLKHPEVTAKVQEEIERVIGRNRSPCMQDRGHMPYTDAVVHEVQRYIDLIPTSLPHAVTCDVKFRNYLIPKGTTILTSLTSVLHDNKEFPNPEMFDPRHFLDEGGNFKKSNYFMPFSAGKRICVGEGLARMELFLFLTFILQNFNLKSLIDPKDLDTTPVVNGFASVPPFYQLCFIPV
CYP2C9 inhib – blockers of cytochrome P450 2C9 activity – biochemical, luminescence, ADME assay, primary screen; P11712; CYP2C9 Supersomes, luciferin-H conversion; inhibition, % at 5 µM; 96,000 compounds, 20% hits; AID 777, 2007;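 active means blocking of liver enzyme CYP2C9 beyond about 50% at 5 µM, limit read from the data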
PostGolgi ctrl – growth inhibition of yeast control strain, primary screen, counter-screen for post-Golgi transport modulator project; efflux-deficient yeast background strain, growth absorbance A615, 16 h; 98,000 compounds, 5% hits; inhibition, % at 10 µM
PostGolgi yeast – phenotypic screen on post-Golgi transport, primary screen. 98,000 compounds, 0.9% hits. AID 739, 2007. post-Golgi transport phenotypic cell assay. inhibition, % at 10 µM;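 further: yeast cells grown in 1536-well plates; yeast grown about 18 h at 30C before absorbance read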
CYP2C19 inhib – blockers of cytochrome P450 2C19 activity – biochemical, luminescence, ADME assay, primary screen; P33261; CYP2C19 Supersomes, luciferin-H EGE luminescence, 30 min; inhibition, % at 5 µM; 96,000 compounds, 21% hits; AID 778, 2007;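 active means CYP2C19 inhibition above a set limit at 5 µM in the primary screen, cut at about 50% in these data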
CYP2C9 activ – human CYP2C9 activators, primary screen, biochemical, luminescence; activation factor at 5 µM; recombinant CYP2C9, luciferin-H conversion; hits give high values; factor 1 = untreated enzyme, 0 = blocked; 96,000 compounds, 1.4% hits;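 active means activation factor of 2 or more for CYP2C9 at a 5 µM dose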
Each line names hits and unclear results; the compound was inactive in the other large screens. Unless noted, no stated cut-off is given here; in the data, active means inhibition above about 30%; inactive means the rest.

COC(=O)c1ccc(N2C(=O)CC(N(C)Cc3ccccc3)C2=O)cc1 (stereo not given)	none
O=C(Cc1c(F)cccc1Cl)NCCCn1ccnc1	CYP2C9 inhib 79, CYP2C19 inhib 92
Cc1cc(Cl)ccc1OCCCC(=O)N1CCOCC1	CYP2C19 inhib 98
CN(C)/C=N/c1sccc1C(N)=O	none
COC(=O)C1=C(C)NC2=C(C(=O)CCC2)C1c1cn(Cc2ccc(Br)cc2)nc1-c1ccccc1 (stereo not given)	CYP2C9 inhib 86
CN(C)S(=O)(=O)c1cccc(NC(=O)COC(=O)CCc2nc3ccccc3s2)c1	none
COc1ccc(-c2nn(C)c(=O)c3ccccc23)cc1NC(=O)Cn1nc(C)c2ccccc2c1=O	CYP2C9 inhib 58
O=c1[nH]c(N2CCCCC2)nc2c1CCCC2	none
O=S(=O)(c1ccccc1C(F)(F)F)N1CCOCC1	none
O=C(O)CCc1ccc(-c2ccccc2)n1CC1CCCO1 (stereo not given)	CYP2C19 inhib 64
COc1ccc(NC2=NCC(=O)N2c2ccccc2F)cc1	none
O=C(CN(Cc1ccc(F)cc1)C(=O)CCC(=O)Nc1ccccn1)NCc1ccco1	none
COc1ccccc1CNc1nc2ccccc2n1CCN1CCCCC1	none
COc1ccc(OCC(O)CNC(=O)c2ccc(Br)cc2)cc1 (stereo not given)	CYP2C19 inhib 51.7
FC(F)(F)c1cccc(-c2ccc(-c3csnn3)o2)c1	CYP2C19 inhib 56
CCOC(=O)C1CCCN(C(=O)CCc2ccccc2)C1 (stereo not given)	none
Cc1nn(CC(=O)Nc2ccc3c(c2)oc2ccccc23)c(=O)c2ccccc12	none
O=C(CN1CCN(c2ccc(Cl)cc2)CC1)Nc1ccc(F)c(F)c1	none
COc1ccc(CC(=O)Nc2nnc(C)s2)cc1	none
Cc1cc(=O)oc2c(C(=O)/C=C/c3ccccc3)c(O)ccc12	none
C/C(=N/OCC(=O)Nc1ccc(C)cc1C)c1cccs1	CYP2C9 inhib 98.4, CYP2C19 inhib 93.4
O=C(Cn1nc(C(F)F)cc1C(F)F)NNC(=S)Nc1ccc(Cl)cc1	CYP2C9 inhib 71
Cc1ccc(C(=O)Nc2ccccc2-c2ccccc2)o1	PostGolgi ctrl 35
CCCC(=O)Nc1nc(C)c(-c2csc(Nc3cc(OC)ccc3OC)n2)s1	CYP2C9 inhib 77.8
CN(C)S(=O)(=O)N1CCN(CC(O)COc2ccc(C(=O)c3ccccc3)cc2)CC1 (stereo not given)	none
O=C(C1COc2ccccc2O1)N1CCN(c2ccccc2)CC1 (stereo not given)	CYP2C9 inhib 74.7, CYP2C19 inhib 85.1
CCOc1nc2ccccc2nc1C	none
O=C(NCc1ccc2c(c1)OCO2)c1cccc(N2CCCC2=O)c1	CYP2C9 inhib 61, CYP2C19 inhib 69
CCc1ccccc1NC(=O)CN1C(=O)C2CCCN2c2ncc(Cl)cc21 (stereo not given)	CYP2C9 inhib 54, CYP2C19 inhib 55
Cc1ccccc1Cn1ccc(NC(=O)c2cnn3c(C(F)(F)F)cc(-c4ccco4)nc23)n1	CYP2C9 inhib 61, PostGolgi ctrl 33
Cc1sc2nc(C3CC3)nc(SCC(=O)NCc3ccco3)c2c1C	CYP2C19 inhib 84
O=C(Cc1ccccc1)Nc1ccc(NC(=O)C2CC2)nc1	PostGolgi ctrl 39.2
O=C(CCCc1nc(-c2ccccc2Cl)no1)NC1CCCCC1	none
O=C(Nc1nc(-c2cccc([N+](=O)[O-])c2)cs1)C(c1ccccc1)c1ccccc1	CYP2C9 inhib 74
CCc1nc2oc3ccccc3c(=O)c2c(=O)n1-c1ccccc1	PostGolgi ctrl 30
COc1cccc(-c2nnc(SCC(=O)Nc3ccc4c(c3)OCCO4)n2Cc2ccco2)c1	CYP2C9 inhib 58.5
CCc1ccc(N(CC(=O)Nc2nc3ccc(C)cc3s2)S(=O)(=O)c2c(C)noc2C)cc1	CYP2C9 inhib 93, PostGolgi ctrl 32, CYP2C19 inhib 58
CC1(C)CC(=O)C(C=NCCO)=C(O)C1	none
C=CCOC(=O)/C(=C\c1ccc(OC)cc1)NC(=O)c1ccco1	CYP2C19 inhib 55.0
O=C(c1ccc(F)cc1)c1ccc(N2CCCC2)cc1	PostGolgi ctrl 42
N#CC(c1ccccc1)(c1ncc(C(F)(F)F)cc1Cl)N1CCOCC1 (stereo not given)	none
N#CC1=C(N)NC(SCC(=O)Nc2ccc(Br)cc2)=C(C#N)C12CCCCC2	CYP2C9 inhib 96, CYP2C19 inhib 100
COC(=O)c1cccc(NC(=O)CSc2nnc(COc3ccc(C#N)cc3)n2-c2ccccc2)c1	CYP2C9 inhib 69.4
O=C(NCCc1ccc(Cl)cc1)C1CCN(S(=O)(=O)N2CCCCC2)CC1	CYP2C9 inhib 51
CCOC(=O)c1ccc(NC(=S)NCCCN2CCCCC2)cc1	none
Cc1nc2c(sc3nc4c(cc32)COC(C)(C)C4)c(=O)n1CC(=O)NCc1ccco1	none (no result: CYP2C19 activ, CYP2C9 inhib, CYP2C19 inhib, CYP2C9 activ)
CCOc1ccc(NC(C)c2cc(Cl)ccc2O)cc1 (stereo not given)	CYP2C9 inhib 79, CYP2C19 inhib 62
Cc1cc(=O)c2ccccc2s1	none
c1ccc(OCc2nn3c(-c4ccccn4)nnc3s2)cc1	none
CN(C(=O)c1ccncc1)c1nnc(-c2cnccn2)s1	CYP2C9 inhib 96.8, CYP2C19 inhib 89.2
C=C(C)CSc1nnc(-c2cccc(S(=O)(=O)N(C)C)c2)n1-c1cc(OC)ccc1OC	CYP2C9 inhib 85.0, CYP2C19 inhib 85.6
Cc1onc(-c2c(Cl)cccc2Cl)c1C(=O)n1nnc2ccccc21	none
O=C(NC1CC2CCCC(C1)N2S(=O)(=O)c1ccccc1)C1CCCCC1 (stereo not given)	CYP2C9 inhib 60.4
Cc1ccc(N2CCN(S(=O)(=O)N3CCCCCC3)CC2)cc1Cl	PostGolgi yeast 31
O=C(c1ccc(C23CC4CC(CC(C4)C2)C3)o1)N1CCOCC1	none
Oc1ccccc1Cn1c(-c2ccccc2O)nc2ccccc21	CYP2C9 inhib 66.4, CYP2C19 inhib 59.6
CCc1ccccc1S(=O)(=O)Cc1ccc(C(=O)NCc2ccc3c(c2)OCO3)o1	CYP2C9 inhib 95.4, CYP2C19 inhib 54.2
O=C(CN1C(=O)CSC1=O)N1CCc2ccccc2C1	none
O=C(Nc1ccc(N2CCN(C(=O)c3ccccc3)CC2)cc1)c1ccc(Br)o1	none
CC(C)Cn1c(-c2cccs2)nc2nc3ccccc3nc21	PostGolgi ctrl 38
O=C(CSc1nc2c(cnn2-c2ccc(F)cc2)c(=O)[nH]1)N1CCCCC1	none
Cc1cc(NCCCN2CCOCC2)n2ncc(-c3ccc(Cl)cc3)c2n1	PostGolgi ctrl 31, PostGolgi yeast 85
CN1CCC(OC(=O)c2cccc(Br)c2)CC1	none
